Assay [1] is described as follows: ATG_XTT_Cytotoxicity: Cytotoxicity Assessment in the Attagene TRANS-FACTORIAL HepG2 Assay (AID 2283584).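 For AC50: cells exposed to compound for 24 h before reading; active means loss of viability signal versus DMSO baseline.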 The gist of the method:
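XTT readout of cell number in transfected HepG2 cells, 24 h post-dosing; DMSO serves as negative control and baseline, with activity taken as loss of viability signal.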

A short description of assay [2]: TOX21_p53_BLA_p2_viability: Viability Assessment in the Tox21 HCT-116 p53 Agonism Beta-lactamase Assay, Phase 2 (AID 2283591).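 Note: actives lower the ATP signal meaning cytotoxicity.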 The gist of the method:
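HCT116 p53-bla cells, 4000/well, dosed after 5 h plating (217-fold dilution of DMSO stocks) and incubated 16 h at 37C. Viability taken as cellular ATP by CellTiter-Glo luminescence after 30 min RT; signal loss marks cytotoxicity.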

Assay [3] has as its target Cellular tumor antigen p53 (Homo sapiens) (UniProt P04637). In words: TOX21_p53_BLA_p2_ratio: Tox21 HCT-116 p53 Agonism Beta-lactamase Assay, Ratio, Phase 2 (AID 2283592). The gist of the method: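 Readout: blue/green (460/530 nm) FRET emission ratio after 2 h CCF4-AM loading at room temperature, excitation 405 nm. HCT116 p53 bla cells, 16 h compound exposure at 37C, 5% CO2; agonist direction fitted against DMSO baseline.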

Assay [4] can be described thus: TOX21_p53_BLA_p3_viability: Viability Assessment in the Tox21 HCT-116 p53 Agonism Beta-lactamase Assay, Phase 3 (AID 2283593).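 Note: cells exposed to compound for 16 h before reading.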 A digest of the protocol: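 HCT116 cells, 4000/well, dosed 5 h after plating by pin transfer (217-fold dilution from DMSO stock) and incubated 16 h at 37C, 5% CO2. Viability read as ATP luminescence with CellTiter-Glo after 30 min at room temperature.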

Assay [5] deals with Cellular tumor antigen p53 (Homo sapiens) (UniProt P04637). In words: TOX21_p53_BLA_p3_ratio: Tox21 HCT-116 p53 Agonism Beta-lactamase Assay, Ratio, Phase 3 (AID 2283596). A digest of the protocol:
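Cells were seeded at 4000/well, rested 5 h at 37C, then dosed with DMSO compound solutions (217-fold dilution) for 16 h. CCF4-AM substrate was loaded for 2 h at room temperature, and the 460/530 nm emission ratio was fitted for gain of signal versus DMSO.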

Assay [6] has the same target. The assay is described as follows: TOX21_p53_BLA_p5_ratio: Tox21 HCT-116 p53 Agonism Beta-lactamase Assay, Ratio, Phase 5 (AID 2283599). A digest of the protocol:
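HCT-116 p53-bla cells (4000/well) plated 5 h, dosed with compound (217-fold DMSO dilution) for 16 h at 37 C; CCF4-AM substrate 2 h at room temperature. Activity is the 460/530 nm emission ratio (405 nm excitation), fitted in gain-of-signal direction versus DMSO.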

A short description of assay [7]: TOX21_p53_BLA_p5_viability: Viability Assessment in the Tox21 HCT-116 p53 Agonism Beta-lactamase Assay, Phase 5 (AID 2283600). The gist of the method:
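ATP luminescence (CellTiter-Glo, 30 min, RT) served as the viability read-out, with loss of signal indicating cytotoxicity. Compounds in DMSO were pinned at a 217-fold dilution onto 4000 cells/well and incubated 16 h, 37C.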

Assay [8] addresses Cellular tumor antigen p53 (Homo sapiens) (UniProt P04637). In words: TOX21_p53_BLA_p4_ratio: Tox21 HCT-116 p53 Agonism Beta-lactamase Assay, Ratio, Phase 4 (AID 2283601). A digest of the protocol:
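HCT-116 p53 beta-lactamase reporter cells (4000/well) preincubated 5 h, then compound (217-fold dilution of DMSO stock) for 16 h at 37C. CCF4-AM substrate added 2 h at room temperature; 460/530 nm emission ratio fitted upward versus DMSO.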

These results are taken from PubChem BioAssay (EPA / NIEHS).

Several values for one entry are separate records, joined by “and”; a condition that tells them apart may be missing. Equal entries are not always repeated. Results filed as inconclusive are left out. Some structures have more than one record in an assay (separate samples or runs), and their calls can disagree. Activity calls are given as the source filed them. Rule for the calls: active = hit-call score of the fitted dose curve at least 0.9, where 1 is the maximum; inconclusive = response in the unintended direction; inactive = score below 0.9.

Cellular tumor antigen p53 (Homo sapiens), sequence (P04637 whole entry, looked up): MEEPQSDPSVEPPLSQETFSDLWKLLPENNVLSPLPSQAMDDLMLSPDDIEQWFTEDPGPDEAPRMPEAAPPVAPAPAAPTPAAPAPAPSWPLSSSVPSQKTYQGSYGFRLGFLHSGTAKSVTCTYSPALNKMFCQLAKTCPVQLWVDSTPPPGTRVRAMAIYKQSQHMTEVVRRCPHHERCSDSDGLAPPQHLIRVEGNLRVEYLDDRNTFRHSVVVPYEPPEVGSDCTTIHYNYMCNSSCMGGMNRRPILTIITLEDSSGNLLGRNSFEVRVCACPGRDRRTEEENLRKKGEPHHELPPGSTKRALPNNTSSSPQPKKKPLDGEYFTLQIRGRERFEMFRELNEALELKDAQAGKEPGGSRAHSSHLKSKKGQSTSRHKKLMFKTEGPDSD

Regarding `Cc1ccc(N=Nc2c(O)ccc3ccccc23)c(C)c1`, in assay [1], the call was inactive.
With `O=S(=O)(O)c1ccccc1`, in assay [1], the compound was called inactive.
`Nc1ccn([C@@H]2O[C@H](CO)[C@@H](O)C2O)c(=O)n1` (stereo partly specified): the compound was called inactive in assay [1].
For `Clc1ccc2c(Cl)ccnc2c1`, the compound was classed as inactive in assay [1].
Regarding `CC1=CC(=O)c2ccccc2C1=O`, the compound was called inactive in assay [1], in assay [2], in assay [3], in assay [6], in assay [7] and in assay [8]. The AC50 in assay [2] is 51.1 µM (active); in assay [4] it was 35.7 µM (active) and 36.7 µM (active); in assay [5], 29.7 µM (active) and 41.4 µM (active); in assay [6], 40.7 µM (active); in assay [7], 37.9 µM (active).
Consider `O=S(=O)(c1ccc(OCc2ccccc2)cc1)c1ccccc1O`, for which, in assay [1], the result was inactive.
With `CC(C)c1c(C(=O)Nc2ccccc2)c(-c2ccccc2)c(-c2ccc(F)cc2)n1CC[C@@H](O)C[C@@H](O)CC(=O)O`, the outcome in assay [1] was inactive.
On the same count and under the same terms, the same measure for `CC(C)CCOCCC(C)C`: “inactive”.
Still for that read-out and setting: the result for `COC1=CC(=O)C[C@@H](C)[C@]12Oc1c(Cl)c(OC)cc(OC)c1C2=O` reads “inactive”; that for `O=C(O)CN(CCCN(CC(=O)O)CC(=O)O)CC(=O)O`, “inactive”; that for `COc1cccc(O)c1`, “inactive”.
Regarding `CCCCCCCCCCCC`, in assay [1], the AC50 is 89.9 µM (active).
For the compound `Oc1c(Cl)cc(Cl)cc1Sc1cc(Cl)cc(Cl)c1O`, the AC50 is 41.5 µM (active) in assay [1]; 43.1 µM (active) and 23.4 µM (active) and 76.2 µM (active) in assay [2]; 73.1 µM (active) and 36.2 µM (active) and 1.49 µM (active) in assay [4]; 82 µM (active) and 85.7 µM (active) in assay [7]. In addition, the call in assay [2], in assay [4] and in assay [7] was inactive.
On to `CC[N+](CC)(CC)Cc1ccccc1`, for which, in assay [1], the call was inactive.
In the case of `CC(C)(c1ccc(Oc2ccc(N)cc2)cc1)c1ccc(Oc2ccc(N)cc2)cc1`, the AC50 in assay [1] is 48.6 µM (active).
As to `CCCCCCCCCCCC[N+](C)(C)Cc1ccccc1`, in assay [1], the AC50 is 24.2 µM (active) and 31.9 µM (active).
As for `C=CC(=O)OCCN(CC)CC`, the outcome in assay [1] was inactive.
For the compound `CC1CCC(CO)CC1` (stereo unspecified), in assay [1], the result was inactive.
Consider `CC1CNCC(C)O1` (stereo unspecified), for which the result in assay [1] was inactive.
Consider `CCCCCCCCC(C)=O`, for which the call in assay [1] was inactive.
Consider `OCCN1CN(CCO)CN(CCO)C1`, for which the compound was called inactive in assay [1].
Same read-out and setting: the same measure for `C=CC(=C)CC/C=C(\C)CCC=C(C)C`: “inactive”.
Take `CN(C)c1ccc(C(=C2C=CC(=[N+](C)C)C=C2)c2ccccc2)cc1`: the AC50 is 10.1 µM (active) and 7.71 µM (active) in assay [1]; 1.83 µM (active) in assay [2]; 9.06 µM (active) and 39.7 µM (active) in assay [3]; 1.15 µM (active) in assay [4]; 15.1 µM (active) in assay [5]; 19.2 µM (active) in assay [6]. Further, the AC50 in assay [8] was 15.8 µM (active). Also, the outcome in assay [2], in assay [4], in assay [5], in assay [6], in assay [7] and in assay [8] was inactive.
For the compound `Oc1cc2ccccc2cc1O`, the compound was called inactive in assay [1].
For `O=C(NCc1ncc(C(F)(F)F)cc1Cl)c1c(Cl)cccc1Cl`, the compound was classed as inactive in assay [1].
For the compound `CCOC(=O)c1nc(C(Cl)(Cl)Cl)n(-c2ccc(Cl)cc2Cl)n1`, the call in assay [1] was inactive.
As for `NNC(=O)CCCCC(=O)NN`, the result in assay [1] was inactive.
Same read-out and setting: the result for `CC(C)[C@@H]1CC[C@@H](C)C[C@H]1O` reads “inactive”.
For the compound `CCCCN(C)C`, the call in assay [1] was inactive.
Same read-out and setting: the result for `Cn1sccc1=O` reads “inactive”; that for `Cc1cccc2c1ccc1ccccc12`, “inactive”; that for `CCc1cccc(CC)c1N(COC)C(=O)CS(=O)(=O)O`, “inactive”.
On the same count and under the same terms, the same measure for `C=COC(=O)C(C)(C)CCCCCC`: “inactive”.
Turning to `COc1ccc(C#N)cc1`, in assay [1], the compound was called inactive.
In the case of `C=C(c1ccc(C(=O)O)cc1)c1cc2c(cc1C)C(C)(C)CCC2(C)C`, in assay [1], the AC50 was 25.3 µM (active).
With `Oc1ccc(Cc2ccccc2O)cc1`, the compound was called inactive in assay [1], in assay [2], in assay [3], in assay [4], in assay [5] and in assay [6].
Take `CCCCCC(C)OC(=O)COc1ccc(Cl)c2cccnc12` (stereo unspecified): the result in assay [1], in assay [2], in assay [3], in assay [4], in assay [5] and in assay [6] was inactive. Also, the compound was classed as inactive in assay [7].
